Data: PubChem BioAssay (EPA / NIEHS)
Where “and” joins values, the source holds several entries; their conditions need not be identical. Equal values may be shown once. Inconclusive results are not listed. The source holds several records for some structures; these can differ, active in one and inactive in another. Calls of active or inactive are those of the source. How the source made its calls: active means hit-call score of the fitted dose curve at least 0.9, where 1 is the maximum; inconclusive means response in the unintended direction; inactive means score below 0.9. Peptide text beside a SMILES is read from it.

Columns and labels:
[1] = TOX21_p53_BLA_p2_viability: Viability Assessment in the Tox21 HCT-116 p53 Agonism Beta-lactamase Assay, Phase 2 (AID 2283591);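 further: compound exposure lasted 16 h at 37 °C; actives lower the ATP signal meaning cytotoxicity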
Outline: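 HCT116 p53-bla cells, 4000/well, dosed after 5 h plating (217-fold dilution of DMSO stocks) and incubated 16 h at 37C. Viability taken as cellular ATP by CellTiter-Glo luminescence after 30 min RT; signal loss marks cytotoxicity.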

[2] = target: Cellular tumor antigen p53 (Homo sapiens) (UniProt P04637); experiment: TOX21_p53_BLA_p2_ratio: Tox21 HCT-116 p53 Agonism Beta-lactamase Assay, Ratio, Phase 2 (AID 2283592)
Chain of Cellular tumor antigen p53 (Homo sapiens) (P04637 whole entry, looked up): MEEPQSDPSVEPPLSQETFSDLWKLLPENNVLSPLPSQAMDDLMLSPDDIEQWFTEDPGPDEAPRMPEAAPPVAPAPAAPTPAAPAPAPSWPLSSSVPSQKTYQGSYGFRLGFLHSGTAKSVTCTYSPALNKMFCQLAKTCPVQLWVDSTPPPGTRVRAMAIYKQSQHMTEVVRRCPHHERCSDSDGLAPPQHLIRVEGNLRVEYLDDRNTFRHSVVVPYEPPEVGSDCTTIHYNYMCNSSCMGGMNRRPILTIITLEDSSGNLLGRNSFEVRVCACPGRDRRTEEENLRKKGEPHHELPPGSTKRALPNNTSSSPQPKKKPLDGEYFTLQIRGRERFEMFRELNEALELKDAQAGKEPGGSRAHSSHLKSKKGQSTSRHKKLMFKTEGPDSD
Outline: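 Human colon HCT116 cells with an inducible p53 beta-lactamase reporter are exposed to test chemicals for 16 h at 37C. Reporter induction is read as the 460/530 nm emission ratio after CCF4-AM loading, normalized to DMSO.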

[3] = TOX21_p53_BLA_p3_viability: Viability Assessment in the Tox21 HCT-116 p53 Agonism Beta-lactamase Assay, Phase 3 (AID 2283593);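 further: cells exposed to compound for 16 h before reading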
Outline: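 HCT116 cells, 4000/well, dosed 5 h after plating by pin transfer (217-fold dilution from DMSO stock) and incubated 16 h at 37C, 5% CO2. Viability read as ATP luminescence with CellTiter-Glo after 30 min at room temperature.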

[4] = target: Cellular tumor antigen p53 (Homo sapiens) (UniProt P04637); experiment: TOX21_p53_BLA_p3_ratio: Tox21 HCT-116 p53 Agonism Beta-lactamase Assay, Ratio, Phase 3 (AID 2283596)
Outline: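 HCT116 p53-bla cells (4000/well) given compound in DMSO (217-fold dilution) after 5 h, incubated 16 h at 37C. CCF4-AM substrate 2 h at room temperature; 460/530 nm emission ratio, gain fitted against DMSO.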

[5] = TOX21_p53_BLA_p4_viability: Viability Assessment in the Tox21 HCT-116 p53 Agonism Beta-lactamase Assay, Phase 4 (AID 2283597);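 further: hits lower the luminescence signal meaning cytotoxicity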
Outline: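 Luminescent ATP readout (CellTiter-Glo, 30 min, room temperature) in the same wells as the p53 bla ratio. HCT116 cells were treated for 16 h at 37C with DMSO-dissolved compounds.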

[6] = target: Cellular tumor antigen p53 (Homo sapiens) (UniProt P04637); experiment: TOX21_p53_BLA_p5_ratio: Tox21 HCT-116 p53 Agonism Beta-lactamase Assay, Ratio, Phase 5 (AID 2283599)
Outline: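 HCT-116 p53-bla cells (4000/well) plated 5 h, dosed with compound (217-fold DMSO dilution) for 16 h at 37 C; CCF4-AM substrate 2 h at room temperature. Activity is the 460/530 nm emission ratio (405 nm excitation), fitted in gain-of-signal direction versus DMSO.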

[7] = TOX21_p53_BLA_p5_viability: Viability Assessment in the Tox21 HCT-116 p53 Agonism Beta-lactamase Assay, Phase 5 (AID 2283600)
Outline: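 Seeded cells (4000/well) settle 5 h before compound addition. Plates then incubate 16 h at 37C, receive FRET substrate for 2 h, and finally CellTiter-Glo, with luminescence measured after a 30 min room-temperature incubation.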

[8] = target: Cellular tumor antigen p53 (Homo sapiens) (UniProt P04637); experiment: TOX21_p53_BLA_p4_ratio: Tox21 HCT-116 p53 Agonism Beta-lactamase Assay, Ratio, Phase 4 (AID 2283601)
Outline: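 HCT-116 p53 beta-lactamase reporter cells (4000/well) preincubated 5 h, then compound (217-fold dilution of DMSO stock) for 16 h at 37C. CCF4-AM substrate added 2 h at room temperature; 460/530 nm emission ratio fitted upward versus DMSO.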

[9] = ATG_XTT_Cytotoxicity: Cytotoxicity Assessment in the Attagene TRANS-FACTORIAL HepG2 Assay (AID 2283584)
Outline: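 24 h chemical exposure of reporter-transfected HepG2; XTT signal loss vs DMSO indicates cytotoxicity.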

Measured: AC50

C=C[C@@]1(C)CC(=O)[C@]2(O)[C@@]3(C)[C@@H](O)CCC(C)(C)[C@@H]3[C@H](O)[C@H](OC(C)=O)[C@@]2(C)O1
inactive: [1] | [2] | [3] | [4] | [5] | [6] | [7] | [8]
active: [5] 27.1 µM

CC=C(C)C=CC=C(C)C
not listed: [1] | [2] | [7]
inactive: all other assays above

CC1=CC=C(C(C)C)CC1
inactive: [9] | [6]

CCCCC/C=C\C/C=C\CCCCCCCC(=O)O
active: [1] 41.5 µM | [2] 72.9 µM | [3] 47.2 µM | [4] 72 µM | [6] 86.3 µM
inactive: [1] | [2] | [3] | [4] | [5] | [6] | [8]

CCCSSCCC
inactive: [9] | [4]

CC/C=C\CCOC(=O)c1ccccc1O
not listed: [5] | [9]
inactive: all other assays above

O=C(O)C1CCC(C(=O)O)CC1 (configuration not stated)
active: [5] 82.4 µM | [8] 85.8 µM
not listed: [7] | [9]
inactive: all other assays above

C=C(C)C(=O)OCCOC(=O)C(=C)C
not listed: [9]
inactive: all other assays above

N=C1C=CC(=C(c2ccc(N)cc2)c2ccc(N)cc2)C=C1
active: [2] 54.2 µM | [4] 60.4 µM | [6] 67.3 µM
inactive: [1] | [3] | [5] | [8]

NNS(=O)(=O)c1ccc(Oc2ccc(S(=O)(=O)NN)cc2)cc1
inactive: [9] | [3] | [6] | [7] | [8]

COC(=O)[C@H](Cc1ccccc1)NC(=O)[C@@H](N)CC(=O)O (H-Asp-Phe-OMe)
not listed: [9]
inactive: all other assays above

O=C(OCc1ccccc1)c1ccc(O)cc1
not listed: [9]
inactive: all other assays above

C=CCCCCCCCCC=O
inactive: [9] | [5] | [6]

CCc1occc(=O)c1O
inactive: [1]

CN(C)c1ccc2nc3ccc(=[N+](C)C)cc-3sc2c1
inactive: [1] | [3] | [4] | [5] | [6]
active: [2] 8.31 µM and 23 µM and 11.1 µM | [3] 23 µM | [4] 34.3 µM | [5] 10.8 µM | [6] 45.7 µM and 13 µM | [8] 41.2 µM and 14.4 µM and 28.4 µM

O=C(O)/C=C/c1ccccc1
not listed: [9]
inactive: all other assays above

CCCCCCOc1ccc(N)cc1
not listed: [7] | [9]
inactive: all other assays above

C=C1C[C@H]2[C@@H]3C=C(C)C4=CC(=O)CC[C@]4(C)[C@H]3CC[C@]2(C)[C@@]1(OC(C)=O)C(C)=O
not listed: [9]
inactive: all other assays above

O=S(=O)(O)c1ccc(N=Nc2c(O)ccc3ccccc23)cc1
active: [5] 44 µM
not listed: [9]
inactive: all other assays above

O=C(O)c1ccc2c(c1)C(=O)OC2=O
not listed: [6] | [9]
inactive: all other assays above

CCCCCCCC(=O)OCC(COC(=O)CCCCCCC)OC(=O)CCCCCCC
not listed: [7] | [9]
inactive: all other assays above

CC(C)(c1ccccc1)c1ccc(Nc2ccc(C(C)(C)c3ccccc3)cc2)cc1
not listed: [9]
inactive: all other assays above

CCCCNC(=S)NCCCC
not listed: [6] | [9]
inactive: all other assays above

CO[Si](C)(C)OC
inactive: [9] | [2] | [5] | [6] | [8]

N#CC1(N)CCCCC1
not listed: [9]
inactive: all other assays above

COc1cc(C)ccc1O
not listed: [1] | [2] | [3]
inactive: all other assays above

O=C(Oc1ccccc1)c1ccccc1C(=O)Oc1ccccc1
not listed: [7] | [9]
inactive: all other assays above

CCCc1ccc(O)c(OC)c1
inactive: [9] | [2] | [4] | [6] | [8]

CO[Si](CCCS)(OC)OC
inactive: [9] | [2] | [4] | [6] | [8]

CC1=NN(c2ccc(S(=O)(=O)O)cc2)C(=O)C1N=Nc1ccccc1 (configuration not stated)
inactive: [9] | [5] | [8]

CC(C)(C)N
inactive: [9] | [4] | [5]

CC(=O)c1ccc(S(=O)(=O)NC(=O)NC2CCCCC2)cc1
not listed: [9]
inactive: all other assays above

CC1CCC(C(C)(C)S)C(=O)C1 (configuration not stated)
inactive: [9] | [4] | [5] | [6] | [8]

CCC[Si](OC)(OC)OC
not listed: [1] | [2] | [7]
inactive: all other assays above
